From ChEMBL document CHEMBL1961873, “Compounds: GSK PKIS; Assays: Nanosyn kinase panel” (2012)
Values joined by “and” are separate entries in the source; they are usually repeats but may differ in a detail not shown here. Equal values may be shown once.

Legend:
[1] = molecular target: Mitogen-activated protein kinase kinase kinase kinase 4 (Homo sapiens) (UniProt O95819); conditions: at 1 µM;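 note: reported figure is an averaged inhibition value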
[2] = molecular target: Dual specificity mitogen-activated protein kinase kinase 1 (Homo sapiens) (UniProt Q02750); conditions: at 0.1 µM
Sequence of Dual specificity mitogen-activated protein kinase kinase 1 (Homo sapiens) (Q02750 whole entry): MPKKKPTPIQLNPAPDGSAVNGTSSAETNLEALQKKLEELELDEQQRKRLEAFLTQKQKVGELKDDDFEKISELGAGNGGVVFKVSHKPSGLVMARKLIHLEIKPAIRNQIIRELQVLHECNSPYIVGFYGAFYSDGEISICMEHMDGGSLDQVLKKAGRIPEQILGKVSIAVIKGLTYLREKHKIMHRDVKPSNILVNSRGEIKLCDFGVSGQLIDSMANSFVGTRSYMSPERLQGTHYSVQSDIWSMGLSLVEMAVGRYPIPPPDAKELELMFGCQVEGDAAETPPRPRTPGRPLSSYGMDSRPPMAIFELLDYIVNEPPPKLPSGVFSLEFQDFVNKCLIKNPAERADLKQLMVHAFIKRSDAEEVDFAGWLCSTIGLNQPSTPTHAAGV

[3] = molecular target: Dual specificity mitogen-activated protein kinase kinase 1 (Homo sapiens) (UniProt Q02750); conditions: at 1 µM
[4] = molecular target: Misshapen-like kinase 1 (Homo sapiens) (UniProt Q8N4C8); conditions: at 0.1 µM
Sequence of Misshapen-like kinase 1 (Homo sapiens) (Q8N4C8 whole entry, looked up): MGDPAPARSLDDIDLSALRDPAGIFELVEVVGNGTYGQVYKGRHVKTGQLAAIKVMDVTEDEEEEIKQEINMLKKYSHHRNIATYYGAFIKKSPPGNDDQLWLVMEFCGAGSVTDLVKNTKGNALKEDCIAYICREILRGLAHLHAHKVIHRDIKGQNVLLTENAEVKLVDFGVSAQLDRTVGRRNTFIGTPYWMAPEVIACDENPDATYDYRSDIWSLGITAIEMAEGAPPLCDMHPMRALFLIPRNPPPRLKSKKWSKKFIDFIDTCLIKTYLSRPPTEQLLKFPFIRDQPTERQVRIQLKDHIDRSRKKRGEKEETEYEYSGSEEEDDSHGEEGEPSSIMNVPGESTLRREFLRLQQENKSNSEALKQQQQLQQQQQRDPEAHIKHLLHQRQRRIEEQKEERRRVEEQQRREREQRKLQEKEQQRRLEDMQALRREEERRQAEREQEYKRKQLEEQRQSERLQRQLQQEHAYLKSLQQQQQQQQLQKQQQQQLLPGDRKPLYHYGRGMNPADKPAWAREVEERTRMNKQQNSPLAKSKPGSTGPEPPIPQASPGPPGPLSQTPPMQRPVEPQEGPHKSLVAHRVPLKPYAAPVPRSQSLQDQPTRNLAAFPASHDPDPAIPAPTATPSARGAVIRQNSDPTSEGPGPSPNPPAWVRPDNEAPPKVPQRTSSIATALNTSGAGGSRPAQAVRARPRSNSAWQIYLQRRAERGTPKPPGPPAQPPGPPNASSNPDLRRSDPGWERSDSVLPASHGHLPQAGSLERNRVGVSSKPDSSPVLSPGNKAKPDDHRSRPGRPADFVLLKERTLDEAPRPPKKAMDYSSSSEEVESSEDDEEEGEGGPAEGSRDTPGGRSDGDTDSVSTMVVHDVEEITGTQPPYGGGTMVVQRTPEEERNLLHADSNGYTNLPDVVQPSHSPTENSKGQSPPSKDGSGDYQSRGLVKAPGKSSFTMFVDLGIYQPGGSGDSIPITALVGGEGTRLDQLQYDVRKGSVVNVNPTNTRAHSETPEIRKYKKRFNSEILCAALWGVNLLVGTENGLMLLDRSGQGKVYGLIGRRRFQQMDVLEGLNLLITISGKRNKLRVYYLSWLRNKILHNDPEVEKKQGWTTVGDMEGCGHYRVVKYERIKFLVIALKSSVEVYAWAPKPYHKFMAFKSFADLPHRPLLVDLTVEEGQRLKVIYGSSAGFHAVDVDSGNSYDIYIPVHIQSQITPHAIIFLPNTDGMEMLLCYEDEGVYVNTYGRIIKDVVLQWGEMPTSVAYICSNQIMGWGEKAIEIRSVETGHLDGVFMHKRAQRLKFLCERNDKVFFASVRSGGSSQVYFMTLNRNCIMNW

[5] = molecular target: Misshapen-like kinase 1 (Homo sapiens) (UniProt Q8N4C8); conditions: at 1 µM
[6] = molecular target: T1, Serine/threonine-protein kinase 4 (Homo sapiens) (UniProt Q13043); conditions: at 0.1 µM
T1 sequence (whole entry): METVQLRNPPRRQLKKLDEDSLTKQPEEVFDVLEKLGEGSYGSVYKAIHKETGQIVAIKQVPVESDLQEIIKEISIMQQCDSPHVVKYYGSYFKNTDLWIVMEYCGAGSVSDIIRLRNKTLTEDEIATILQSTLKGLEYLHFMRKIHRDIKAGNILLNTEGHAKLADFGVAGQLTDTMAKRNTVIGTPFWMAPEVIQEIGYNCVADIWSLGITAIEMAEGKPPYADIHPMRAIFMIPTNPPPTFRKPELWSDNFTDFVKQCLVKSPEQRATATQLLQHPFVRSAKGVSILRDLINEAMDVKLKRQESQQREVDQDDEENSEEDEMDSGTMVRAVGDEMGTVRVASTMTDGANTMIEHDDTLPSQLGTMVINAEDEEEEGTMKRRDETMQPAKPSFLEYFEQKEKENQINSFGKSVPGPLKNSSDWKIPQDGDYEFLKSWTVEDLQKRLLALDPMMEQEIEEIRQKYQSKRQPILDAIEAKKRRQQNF

[7] = molecular target: T1, Serine/threonine-protein kinase 4 (Homo sapiens); conditions: at 1 µM
[8] = molecular target: T2, Serine/threonine-protein kinase 3 (Homo sapiens) (UniProt Q13188); conditions: at 0.1 µM
T2 sequence (whole entry): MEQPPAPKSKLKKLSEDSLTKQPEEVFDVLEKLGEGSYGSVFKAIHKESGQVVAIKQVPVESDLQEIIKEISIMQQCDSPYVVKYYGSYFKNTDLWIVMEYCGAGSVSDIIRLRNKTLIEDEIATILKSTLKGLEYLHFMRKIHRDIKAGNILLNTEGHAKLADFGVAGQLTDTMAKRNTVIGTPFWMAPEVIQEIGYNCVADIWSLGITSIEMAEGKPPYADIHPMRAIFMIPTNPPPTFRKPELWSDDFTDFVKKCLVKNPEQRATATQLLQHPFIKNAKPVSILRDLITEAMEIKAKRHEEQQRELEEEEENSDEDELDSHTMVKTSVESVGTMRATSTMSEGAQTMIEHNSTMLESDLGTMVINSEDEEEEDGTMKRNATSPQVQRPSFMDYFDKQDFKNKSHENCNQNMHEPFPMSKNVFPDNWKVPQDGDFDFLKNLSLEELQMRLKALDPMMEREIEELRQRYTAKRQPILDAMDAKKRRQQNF

[9] = molecular target: T2, Serine/threonine-protein kinase 3 (Homo sapiens); conditions: at 1 µM
[10] = molecular target: Serine/threonine-protein kinase 26 (Homo sapiens) (UniProt Q9P289); conditions: at 0.1 µM
Sequence of Serine/threonine-protein kinase 26 (Homo sapiens) (Q9P289 2-416 limits assumed): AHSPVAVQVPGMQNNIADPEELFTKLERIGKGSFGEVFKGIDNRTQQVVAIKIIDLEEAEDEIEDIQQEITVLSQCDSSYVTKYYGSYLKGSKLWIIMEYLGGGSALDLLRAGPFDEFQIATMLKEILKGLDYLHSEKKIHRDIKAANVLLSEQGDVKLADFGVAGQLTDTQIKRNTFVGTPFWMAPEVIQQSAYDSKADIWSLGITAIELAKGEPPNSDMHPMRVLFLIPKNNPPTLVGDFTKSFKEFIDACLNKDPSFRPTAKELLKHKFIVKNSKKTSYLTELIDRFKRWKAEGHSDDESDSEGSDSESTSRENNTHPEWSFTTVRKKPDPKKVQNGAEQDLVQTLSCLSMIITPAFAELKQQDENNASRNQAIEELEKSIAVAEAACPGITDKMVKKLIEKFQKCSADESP

Sequence of Mitogen-activated protein kinase kinase kinase kinase 4 (Homo sapiens) (O95819 2-1239 limits assumed): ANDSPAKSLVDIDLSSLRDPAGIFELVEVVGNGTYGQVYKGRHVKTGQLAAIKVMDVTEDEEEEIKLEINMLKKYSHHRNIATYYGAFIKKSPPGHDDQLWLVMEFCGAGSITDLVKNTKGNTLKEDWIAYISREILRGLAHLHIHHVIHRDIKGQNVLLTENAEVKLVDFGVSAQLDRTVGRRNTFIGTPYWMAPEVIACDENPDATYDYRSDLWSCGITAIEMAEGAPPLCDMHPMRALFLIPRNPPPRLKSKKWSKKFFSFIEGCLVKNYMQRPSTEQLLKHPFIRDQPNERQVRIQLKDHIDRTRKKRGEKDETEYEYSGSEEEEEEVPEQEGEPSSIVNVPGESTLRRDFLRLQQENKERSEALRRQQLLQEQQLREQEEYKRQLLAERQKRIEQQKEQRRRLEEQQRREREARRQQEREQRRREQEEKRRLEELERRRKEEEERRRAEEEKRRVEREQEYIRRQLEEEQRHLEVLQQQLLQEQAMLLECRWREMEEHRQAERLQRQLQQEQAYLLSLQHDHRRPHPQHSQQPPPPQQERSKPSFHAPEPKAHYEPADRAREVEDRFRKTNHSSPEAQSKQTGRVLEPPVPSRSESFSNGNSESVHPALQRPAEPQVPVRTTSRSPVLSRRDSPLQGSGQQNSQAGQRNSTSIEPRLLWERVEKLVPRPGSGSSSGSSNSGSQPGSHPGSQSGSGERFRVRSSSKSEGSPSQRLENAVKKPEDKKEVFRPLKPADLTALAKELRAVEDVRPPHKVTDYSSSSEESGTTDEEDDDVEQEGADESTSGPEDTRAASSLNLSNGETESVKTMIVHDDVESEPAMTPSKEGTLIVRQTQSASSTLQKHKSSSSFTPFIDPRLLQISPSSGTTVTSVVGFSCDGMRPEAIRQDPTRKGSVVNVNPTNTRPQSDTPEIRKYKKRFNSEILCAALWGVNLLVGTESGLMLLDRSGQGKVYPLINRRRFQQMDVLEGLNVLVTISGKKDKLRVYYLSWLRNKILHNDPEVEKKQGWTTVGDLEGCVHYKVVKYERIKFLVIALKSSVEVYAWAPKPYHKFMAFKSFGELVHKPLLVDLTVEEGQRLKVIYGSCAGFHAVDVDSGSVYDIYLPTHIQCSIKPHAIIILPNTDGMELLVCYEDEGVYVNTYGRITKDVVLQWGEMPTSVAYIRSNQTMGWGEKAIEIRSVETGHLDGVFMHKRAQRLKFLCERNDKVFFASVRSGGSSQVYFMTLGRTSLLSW

Row | Compound | inhibition [1] | inhibition [2] | inhibition [3] | inhibition [4] | inhibition [5] | inhibition [6] | inhibition [7] | inhibition [8] | inhibition [9] | inhibition [10]
1 | COc1cc2c(cc1Nc1nc(Nc3cccc(F)c3C(N)=O)c3cc[nH]c3n1)N(C(=O)CN1CCN(C(C)C)CC1)CC2 | 3.14% | 0.13% | 4.11% | 3.15% | 3.43% | 0.17% | 3.77% | 2.26% | 2.65% | 1.63%
2 | COc1cc(Nc2ncc(-c3ccccc3)o2)cc(OC)c1 | 18.8% | 4.41% | 3.91% | 8.63% | 19.5% | 3.72% | 6.2% | 6.11% | 6.9% | -1.04%
3 | CCn1c(-c2nonc2N)nc2cncc(C(=O)NCCNC)c21 | 11.3% | 4.81% | 3.62% | 7.39% | 10.8% | 3.84% | 6.56% | 5.96% | 7.27% | -3.72%
4 | NC(=O)c1ccc2c(-c3ccnc(NCCCO)n3)c(-c3ccc(F)cc3)nn2c1 | 51.7% | 6.94% | 13.2% | 10.1% | 35.5% | 4.48% | 5.36% | 4.28% | 4.67% | -2.37%
5 | COC(=O)Nc1nc2ccc(Oc3ccc(NC(=O)Nc4cc(C(F)(F)F)ccc4F)cc3)cc2s1 | 8.34% | 0.28% | 1.52% | 2.27% | 6.19% | -0.61% | -1.63% | -0.86% | -0.3% | 0.45%
6 | CS(=O)(=O)CCNCc1ccc(-c2ccc3ncnc(Nc4ccc(OCc5cccc(C(F)(F)F)c5)cc4)c3c2)o1 | 6.36% | 3.29% | 5.38% | 5.26% | 3.68% | 3.43% | 5.83% | 4.6% | 5.04% | -1.93%
7 | CNC(=O)c1cncc(/C=C/c2ccccc2C)c1 | 19.7% | 6.36% | 5.22% | 8.44% | 15.5% | 9.28% | 17.2% | 9.07% | 15.2% | 1.02%
8 | CS(=O)(=O)CCNCc1ccoc1-c1ccc2ncnc(Nc3ccc(OCc4ccccc4)cc3)c2c1 | 4.29% | 1.46% | 2.49% | 1.28% | 2.65% | 1.95% | 2.79% | 2.37% | 3.29% | -1.84%
9 | CN1CCC(C(=O)Nc2n[nH]c3nc(-c4ccc(O)cc4)c(Br)cc23)CC1 | 35.4% and 22.5% | 6.37% and 2.39% | 5.03% and 2.15% | 7.75% and 5.32% | 28.1% and 15.2% | 6.69% and 1.72% | 14.7% and 2.3% | 6.33% and 2.47% | 13.2% and 3.69% | 1.4% and 1.72%
10 | CC1=C(C(=O)Nc2ccc3[nH]nc(C)c3c2)C(c2ccc(C(F)(F)F)cc2)CC(=O)N1 (stereo not given) | 1.55% | 6.17% | 36.5% | 4.68% | 4.08% | 5.04% | 7.56% | 5.03% | 5.46% | -1.47%
11 | FC(F)(F)CNc1nccc(-c2cnn3ncccc23)n1 | 3.37% | 1.61% | 2.41% | 3.42% | 3.44% | 3.65% | 3.82% | 6.06% | 6.67% | -0.96%
12 | O=C(O[C@H]1CN[C@H](C#Cc2cc3ncnc(Nc4ccc(OCc5cccc(F)c5)c(Cl)c4)c3s2)C1)N1CCOCC1 | 8.44% | 6.24% | 5.74% | 6.37% | 9.94% | 4.18% | 8.15% | 5.87% | 6.61% | -0.22%
13 | CN1CCC(n2cnc(-c3ccc(F)cc3)c2-c2ccnc(NCCO)n2)CC1 | 17.5% | 4.13% | 5.25% | 7.76% | 15.8% | 7.06% | 10.4% | 7.55% | 9.48% | -1.24%
14 | Cc1ccc(-c2cc3c(NC(=O)C4CC4)ncnc3o2)cc1 | 8.27% | 3.02% | 3.21% | 6.35% | 8.16% | 6.14% | 7.49% | 5.64% | 4.87% | -2.57%
15 | CC1=C(C(=O)Nc2ccc3[nH]ncc3c2)C(c2ccc(F)cc2)N=C(c2ccc(C(F)(F)F)nc2)N1 (stereo not given) | 2.92% | -0.07% | 3.43% | 4.22% | 2.06% | 2.29% | 2.27% | 2.18% | 0.56% | -0.24%
16 | Nc1ncnc2occ(-c3ccc(NC(=O)Nc4cc(C(F)(F)F)ccc4F)cc3)c12 | 22.3% and 6.15% | 1.15% and -1.72% | 2.3% and 0.44% | 6.26% and -2.13% | 19.9% and 2.27% | 4.27% and -2.54% | 8.75% and 0.44% | 4.42% and -3.89% | 6.36% and -2.2% | 0.12% and -0.14%

Row | Compound | inhibition [1] | inhibition [2] | inhibition [3] | inhibition [4] | inhibition [5] | inhibition [6] | inhibition [7] | inhibition [8] | inhibition [9] | inhibition [10]
17 | NS(=O)(=O)c1ccc(N/N=C2\C(=O)Nc3ccc(C(=O)NCc4ccncc4)cc32)cc1 | 46.5% | 15.6% | 57.6% | 9.67% | 39.4% | 36.8% | 76.1% | 31.2% | 72% | 0.05%
18 | CNC(=O)c1sc(-n2cnc3cc(OC)c(OC)cc32)cc1OCc1ccccc1C(F)(F)F | 12.2% | 3.14% | 3.6% | 9.53% | 12.2% | 2.47% | 3.85% | 5.34% | 7.16% | -0.27%
19 | c1cnn2ncc(-c3ccnc(NCCCN4CCOCC4)n3)c2c1 | 8.87% | 4.91% | 3.9% | 4.95% | 12.1% | 2.04% | 1.9% | 3.76% | 2.29% | -1.84%
20 | CS(=O)(=O)Nc1ccc(-c2ccc3c(NC(=O)C4CC4)n[nH]c3c2)cc1 | 34.1% | 3.68% | 2.95% | 6.49% | 20.9% | 4.89% | 11.3% | 5.64% | 9.06% | -0.25%
21 | CCN1CCC(C(=O)Nc2n[nH]c3nnc(-c4cccc(F)c4F)cc23)CC1 | 6.9% | 2.15% | 2% | 2.44% | 5.72% | 0.2% | 4.08% | -0.56% | 2.63% | 0.52%
22 | OCCCNc1nccc(-c2c(-c3ccc(F)cc3)nn3cc(C(F)(F)F)ccc23)n1 | 21.4% | 1.92% | 7.22% | 5.07% | 13.3% | 3.31% | 5.88% | 4.28% | 2.96% | 0.48%
23 | Nc1nccc(-c2c(-c3ccc(F)cc3)ncn2C2CCNCC2)n1 | 11.7% and 20.6% | -1.59% and 0.76% | 1.41% and 5.84% | -0.88% and 2.53% | 6.74% and 17% | -3.42% and 0.28% | -0.43% and 1.1% | -3.39% and 1.21% | 1.14% and 0.77% | 0.83% and -0.54%
24 | COc1ccc2ncn(-c3cc(O[C@H](C)c4ccccc4C(F)(F)F)c(C(N)=O)s3)c2c1 | 3.61% | 0.25% | -0.57% | 1.05% | 4.03% | 1.43% | 22.5% | 0.2% | 18.8% | 0.64%
25 | Cc1c2ccc(N(C)c3ccnc(Nc4cccc(S(N)(=O)=O)c4)n3)cc2nn1C | 55.2% | 6.31% | 10.7% | 12.8% | 55.3% | 6.6% | 8.01% | 5.78% | 7.64% | -1.28%
26 | COc1cccc(Nc2nccc(-c3cnn4ncccc34)n2)c1 | 63.2% | 3.11% | 29.1% | 11.1% | 57.6% | 6.23% | 30% | 5.37% | 24.6% | 1.55%
27 | c1ccc(-c2n[nH]cc2-c2ccnc(-c3ccc(OCCn4ccnc4)cc3)c2)nc1 | 81.8% | 5.95% | 2.45% | 31.9% | 79% | -0.86% | 6.24% | -0.71% | 3.49% | -1.3%
28 | COc1ccc(Nc2ncc(-c3ccccc3)o2)cc1OC | 48.3% | 0.51% | 2.06% | 7.04% | 35.5% | 0.86% | 4.87% | -0.13% | 2.73% | -0.79%
29 | COc1cc(N2CCN(C(C)C)CC2)ccc1Nc1nc(Nc2cccc3ncccc23)c2cc[nH]c2n1 | 8.08% | -1.29% | 0.07% | 0.56% | 6.73% | -1.1% | 0.07% | 0.03% | 0.57% | -0.29%
30 | Nc1nonc1-c1nc2cnccc2n1C1CC1 | 39.8% and 40% | 3% and 3.58% | 6.15% and 7.11% | 9.13% and 8.38% | 30.2% and 28.1% | 6.61% and 2.32% | 23.1% and 15.3% | 6.77% and 2.58% | 17.9% and 12.6% | -0.67% and -1.23%
31 | O=C1Nc2ccccc2/C1=C1\CCc2cc(O)ccc21 | 66.8% | 7.68% | 9.97% | 17.6% | 58.9% | 20.8% | 58.5% | 15.1% | 52.4% | -4.52%
